# Like-named read-outs stand apart in the source and are kept apart here.
# Columns and labels:
# Parameters in all cases: species or system human, MV4-11 + K-562 + COLO205 + SK-N-BE2 + OVCAR-8
# BUB1 = settings: read-out: apparent Kd, n = 1
# EPHA2 = settings: read-out: apparent Kd, n = 1
# HCK = settings: read-out: apparent Kd, n = 1
# MARK2 = settings: read-out: apparent Kd, compound concentrations: 100 nM and 1000 nM (sheet 'Samples'), n = 1
# PHKG2 = settings: read-out: apparent Kd, n = 1
# PRKAA2 = settings: read-out: apparent Kd, n = 1
# PRKX = settings: read-out: apparent Kd, n = 1
# SRC = settings: read-out: apparent Kd, n = 1
# YES1 = settings: read-out: apparent Kd, n = 1
# CSNK1E = settings: read-out: apparent Kd, n = 1
# TNIK = settings: read-out: apparent Kd; compound concentrations: 100 nM and 1000 nM (sheet 'Samples'), CATDS: 3.2855545776320001E-2; n = 1
# CSNK1A1 = settings: read-out: apparent Kd, compound concentrations: 100 nM and 1000 nM (sheet 'Samples'), n = 1
# MAPK8 = settings: read-out: apparent Kd, n = 1
# ATM = settings: read-out: apparent Kd, n = 1
# ROCK2 = settings: read-out: apparent Kd, n = 1
# ADCK1 = settings: read-out: apparent Kd; compound concentrations: 100 nM and 1000 nM (sheet 'Samples'), CATDS: 5.0791005267813499E-3; n = 1
# CDK17 = settings: read-out: apparent Kd; compound concentrations: 100 nM and 1000 nM (sheet 'Samples'), CATDS: 5.1710144175889199E-3; n = 1
# RIOK2 = settings: read-out: apparent Kd, n = 1
# STK16 = settings: read-out: apparent Kd, n = 1
# STK3 = settings: read-out: apparent Kd, n = 1
# [1] = compound concentrations:100 nM and 1000 nM (sheet 'Samples')
smiles,measurement,setting,value
O=C1N=C(NCCc2ccc(Cl)cc2)S/C1=C\c1ccc2ncccc2c1 [RO4498479-000],potency estimated from few doses,"BUB1; compound concentrations: 100 nM and 1000 nM (sheet 'Samples'), CATDS: 7.8507646745445397E-3",1070 nM
same,potency estimated from few doses,"EPHA2; compound concentrations: 100 nM and 1000 nM (sheet 'Samples'), CATDS: 1.41311052368837E-2",277 nM
same,potency estimated from few doses,"HCK; compound concentrations: 100 nM and 1000 nM (sheet 'Samples'), CATDS: 1.17279601666646E-2",393 nM
same,potency estimated from few doses,MARK2; CATDS: 8.1372297919538004E-3,960 nM
same,potency estimated from few doses,"PHKG2; compound concentrations: 100 nM and 1000 nM (sheet 'Samples'), CATDS: 8.2148610451916008E-3",932 nM
same,potency estimated from few doses,"PRKAA2; compound concentrations: 100 nM and 1000 nM (sheet 'Samples'), CATDS: 9.27662971485879E-3",667 nM
same,potency estimated from few doses,"PRKX; compound concentrations: 100 nM and 1000 nM (sheet 'Samples'), CATDS: 9.1029786610764794E-3",700 nM
same,potency estimated from few doses,"SRC; compound concentrations: 100 nM and 1000 nM (sheet 'Samples'), CATDS: 1.16822109686501E-2",396 nM
same,potency estimated from few doses,"YES1; compound concentrations: 100 nM and 1000 nM (sheet 'Samples'), CATDS: 1.22768983688542E-2",359 nM
CCn1c(-c2nonc2N)nc2c(C#CC(C)(C)O)nc(OCCN)cc21.CCn1c(-c2nonc2N)nc2c(C#CC(C)(C)O)nc(OCCN)cc21.Cl.Cl [GSK902056A],potency estimated from few doses,PRKX; [1],176 nM
Cl.NCc1ccc(-c2nc(-c3ccc(Cl)c(O)c3)c(-c3ccncc3)[nH]2)cc1 [SB-476429-A],potency estimated from few doses,BUB1; [1],2020 nM
same,potency estimated from few doses,CSNK1E; [1],1380 nM
CCn1c(-c2nonc2N)nc2c(-c3ccccc3)ncc(OCCCN)c21.CCn1c(-c2nonc2N)nc2c(-c3ccccc3)ncc(OCCCN)c21.O=C(O)C(F)(F)F.O=C(O)C(F)(F)F [GSK260205A],potency estimated from few doses,"BUB1; compound concentrations: 100 nM and 1000 nM (sheet 'Samples'), CATDS: 0.117322615111941",59 nM
same,potency estimated from few doses,"CSNK1E; compound concentrations: 100 nM and 1000 nM (sheet 'Samples'), CATDS: 3.6163147578600598E-2",706 nM
same,potency estimated from few doses,TNIK,950 nM
COc1cccc2c(-c3ccncc3)c(-c3ccc(F)cc3)nn12 [GW468513X],potency estimated from few doses,"BUB1; compound concentrations: 100 nM and 1000 nM (sheet 'Samples'), CATDS: 4.5362878745682803E-2",739 nM
same,potency estimated from few doses,CSNK1A1; CATDS: 4.67055815056669E-2,666 nM
same,potency estimated from few doses,"CSNK1E; compound concentrations: 100 nM and 1000 nM (sheet 'Samples'), CATDS: 8.4108879944504403E-2",140 nM
same,potency estimated from few doses,"MAPK8; compound concentrations: 100 nM and 1000 nM (sheet 'Samples'), CATDS: 3.7375924419407701E-2",1750 nM
Cl.Cl.NCC(C(=O)Nc1cc(Br)c(-c2ccnc3[nH]ccc23)s1)c1ccccc1.NCC(C(=O)Nc1cc(Br)c(-c2ccnc3[nH]ccc23)s1)c1ccccc1 (stereo not drawn) [GSK1269851A],potency estimated from few doses,ATM; [1],275 nM
same,potency estimated from few doses,BUB1; [1],2170 nM
same,potency estimated from few doses,EPHA2; [1],505 nM
same,potency estimated from few doses,HCK; [1],554 nM
same,potency estimated from few doses,PHKG2; [1],2300 nM
same,potency estimated from few doses,PRKAA2; [1],1130 nM
same,potency estimated from few doses,PRKX; [1],1890 nM
same,potency estimated from few doses,ROCK2; [1],1330 nM
same,potency estimated from few doses,SRC; [1],523 nM
same,potency estimated from few doses,YES1; [1],378 nM
CCn1c(-c2nonc2N)nc2c(C#CC(C)(C)O)nc(OC[C@@H](N)c3ccccc3)cc21 [GSK938890A],potency estimated from few doses,"PRKX; compound concentrations: 100 nM and 1000 nM (sheet 'Samples'), CATDS: 0.16139090072401199",36.6 nM
same,potency estimated from few doses,"ROCK2; compound concentrations: 100 nM and 1000 nM (sheet 'Samples'), CATDS: 5.36427183140821E-2",1160 nM
CN1C[C@@H]2Cn3c(c(C4=C(c5cn(C)c6ccccc56)C(=O)NC4=O)c4ccccc43)C[C@H]2C1.Cl [RO0320234-001],potency estimated from few doses,ATM; [1],29.7 nM
same,potency estimated from few doses,EPHA2; [1],59.7 nM
same,potency estimated from few doses,HCK; [1],317 nM
same,potency estimated from few doses,PHKG2; [1],2180 nM
same,potency estimated from few doses,PRKAA2; [1],448 nM
same,potency estimated from few doses,PRKX; [1],925 nM
same,potency estimated from few doses,SRC; [1],120 nM
same,potency estimated from few doses,YES1; [1],97.8 nM
Cn1ncc2c(N)ncnc21 [SKF-18267],potency estimated from few doses,ADCK1,789 nM
same,potency estimated from few doses,"ATM; compound concentrations: 100 nM and 1000 nM (sheet 'Samples'), CATDS: 1.5157721070637E-2",152 nM
same,potency estimated from few doses,"BUB1; compound concentrations: 100 nM and 1000 nM (sheet 'Samples'), CATDS: 3.8134095637251098E-3",1510 nM
same,potency estimated from few doses,CDK17,762 nM
same,potency estimated from few doses,CSNK1A1; CATDS: 5.1324512690416697E-3,773 nM
same,potency estimated from few doses,"CSNK1E; compound concentrations: 100 nM and 1000 nM (sheet 'Samples'), CATDS: 4.2831601683339304E-3",1130 nM
same,potency estimated from few doses,"EPHA2; compound concentrations: 100 nM and 1000 nM (sheet 'Samples'), CATDS: 6.1597951567788304E-3",555 nM
same,potency estimated from few doses,"HCK; compound concentrations: 100 nM and 1000 nM (sheet 'Samples'), CATDS: 4.5358126876330496E-3",997 nM
same,potency estimated from few doses,"MAPK8; compound concentrations: 100 nM and 1000 nM (sheet 'Samples'), CATDS: 3.9571355950897801E-3",1370 nM
same,potency estimated from few doses,MARK2; CATDS: 3.8405596428901902E-3,1490 nM
same,potency estimated from few doses,"PHKG2; compound concentrations: 100 nM and 1000 nM (sheet 'Samples'), CATDS: 4.3394023432843602E-3",1100 nM
same,potency estimated from few doses,"RIOK2; compound concentrations: 100 nM and 1000 nM (sheet 'Samples'), CATDS: 5.3875103826164002E-3",705 nM
same,potency estimated from few doses,"ROCK2; compound concentrations: 100 nM and 1000 nM (sheet 'Samples'), CATDS: 4.7820751865343299E-3",891 nM
same,potency estimated from few doses,"SRC; compound concentrations: 100 nM and 1000 nM (sheet 'Samples'), CATDS: 7.2051481672215003E-3",429 nM
same,potency estimated from few doses,"STK16; compound concentrations: 100 nM and 1000 nM (sheet 'Samples'), CATDS: 4.0331507933998702E-3",1310 nM
same,potency estimated from few doses,"STK3; compound concentrations: 100 nM and 1000 nM (sheet 'Samples'), CATDS: 4.2986396089691199E-3",1120 nM
same,potency estimated from few doses,"YES1; compound concentrations: 100 nM and 1000 nM (sheet 'Samples'), CATDS: 6.9300225951379104E-3",456 nM
Cl.ON=C1CCc2cc(-c3nc(C4CCNCC4)[nH]c3-c3ccncc3)ccc21 [SB-614067-R],potency estimated from few doses,CSNK1E; [1],1190 nM
Cc1ccc(Nc2ccnc(Nc3ccc4c(c3)CS(=O)(=O)C4)n2)cc1O.Cl [GW579362A],potency estimated from few doses,"STK16; compound concentrations: 100 nM and 1000 nM (sheet 'Samples'), CATDS: 2.76147737346315E-2",1620 nM
CCOC(=O)N1CCC(n2cnc(-c3ccc(F)cc3)c2-c2ccnc(N)n2)CC1 [SB-219952],potency estimated from few doses,"BUB1; compound concentrations: 100 nM and 1000 nM (sheet 'Samples'), CATDS: 8.9704944978388403E-3",1170 nM
same,potency estimated from few doses,CSNK1A1; CATDS: 5.7270515376472299E-2,44.2 nM
same,potency estimated from few doses,"CSNK1E; compound concentrations: 100 nM and 1000 nM (sheet 'Samples'), CATDS: 8.1899018563860101E-2",27.3 nM
same,potency estimated from few doses,"EPHA2; compound concentrations: 100 nM and 1000 nM (sheet 'Samples'), CATDS: 1.0740036537242301E-2",726 nM
same,potency estimated from few doses,"HCK; compound concentrations: 100 nM and 1000 nM (sheet 'Samples'), CATDS: 1.02495423413253E-2",814 nM
same,potency estimated from few doses,"MAPK8; compound concentrations: 100 nM and 1000 nM (sheet 'Samples'), CATDS: 8.8818893864712808E-3",1210 nM
same,potency estimated from few doses,MARK2; CATDS: 9.1119285329163396E-3,1120 nM
same,potency estimated from few doses,"PHKG2; compound concentrations: 100 nM and 1000 nM (sheet 'Samples'), CATDS: 9.7897546431884499E-3",916 nM
same,potency estimated from few doses,"PRKAA2; compound concentrations: 100 nM and 1000 nM (sheet 'Samples'), CATDS: 1.0917376994103299E-2",698 nM
same,potency estimated from few doses,"SRC; compound concentrations: 100 nM and 1000 nM (sheet 'Samples'), CATDS: 1.0314047860945599E-2",802 nM
same,potency estimated from few doses,"YES1; compound concentrations: 100 nM and 1000 nM (sheet 'Samples'), CATDS: 1.05685479515238E-2",755 nM
CN(c1ccc(NC(=O)Nc2cccc(Cl)c2)cc1)c1ccnc(N)n1.Cl [GW830707A],potency estimated from few doses,"ATM; compound concentrations: 100 nM and 1000 nM (sheet 'Samples'), CATDS: 7.3316367539925598E-2",4.81 nM
same,potency estimated from few doses,"EPHA2; compound concentrations: 100 nM and 1000 nM (sheet 'Samples'), CATDS: 2.1264502158694101E-2",44.8 nM
same,potency estimated from few doses,"ROCK2; compound concentrations: 100 nM and 1000 nM (sheet 'Samples'), CATDS: 3.3185939241444598E-2",16.9 nM
same,potency estimated from few doses,"SRC; compound concentrations: 100 nM and 1000 nM (sheet 'Samples'), CATDS: 2.2534153996718501E-2",38.6 nM
same,potency estimated from few doses,"YES1; compound concentrations: 100 nM and 1000 nM (sheet 'Samples'), CATDS: 2.3597692911318701E-2",34.5 nM
CNC(=O)c1ccccc1Nc1nc(Nc2ccc(N3CCOCC3)cc2)ncc1Cl.Cl [GSK1576028A],potency estimated from few doses,HCK; [1],676 nM
same,potency estimated from few doses,MAPK8; [1],88.4 nM
same,potency estimated from few doses,PRKAA2; [1],688 nM
same,potency estimated from few doses,RIOK2; [1],2140 nM
same,potency estimated from few doses,SRC; [1],1280 nM
same,potency estimated from few doses,STK16; [1],1770 nM
same,potency estimated from few doses,STK3; [1],1270 nM
same,potency estimated from few doses,YES1; [1],322 nM
Fc1ccc(-c2c(-c3ccncc3)[nH]c3cccnc23)cc1 [RO1153853-000],potency estimated from few doses,"BUB1; compound concentrations: 100 nM and 1000 nM (sheet 'Samples'), CATDS: 4.9666048128405298E-2",1690 nM
same,potency estimated from few doses,"CSNK1E; compound concentrations: 100 nM and 1000 nM (sheet 'Samples'), CATDS: 9.9990073063758705E-2",274 nM
